According to the supplement of paper PMC11732987, “Enantioselective OTUD7B fragment discovery through chemoproteomics screening and high-throughput optimisation” (Communications Chemistry, 2025):

Legend:
Assay in all cases: log2 ratio of Biotin-Ahx-Ub-VS probe labelling (fragment/DMSO); higher = less target engagement (more negative = stronger competition), active = hit call of the paper (q ≤ 0.05, log2 ratio ≤ -1)
Conditions in all cases: compound concentration: 200 uM; treatment time: 3 h
USP34 = USP34 (UniProt Q70CQ2)
Chain of USP34 (Q70CQ2 whole entry, the tested form may be a part): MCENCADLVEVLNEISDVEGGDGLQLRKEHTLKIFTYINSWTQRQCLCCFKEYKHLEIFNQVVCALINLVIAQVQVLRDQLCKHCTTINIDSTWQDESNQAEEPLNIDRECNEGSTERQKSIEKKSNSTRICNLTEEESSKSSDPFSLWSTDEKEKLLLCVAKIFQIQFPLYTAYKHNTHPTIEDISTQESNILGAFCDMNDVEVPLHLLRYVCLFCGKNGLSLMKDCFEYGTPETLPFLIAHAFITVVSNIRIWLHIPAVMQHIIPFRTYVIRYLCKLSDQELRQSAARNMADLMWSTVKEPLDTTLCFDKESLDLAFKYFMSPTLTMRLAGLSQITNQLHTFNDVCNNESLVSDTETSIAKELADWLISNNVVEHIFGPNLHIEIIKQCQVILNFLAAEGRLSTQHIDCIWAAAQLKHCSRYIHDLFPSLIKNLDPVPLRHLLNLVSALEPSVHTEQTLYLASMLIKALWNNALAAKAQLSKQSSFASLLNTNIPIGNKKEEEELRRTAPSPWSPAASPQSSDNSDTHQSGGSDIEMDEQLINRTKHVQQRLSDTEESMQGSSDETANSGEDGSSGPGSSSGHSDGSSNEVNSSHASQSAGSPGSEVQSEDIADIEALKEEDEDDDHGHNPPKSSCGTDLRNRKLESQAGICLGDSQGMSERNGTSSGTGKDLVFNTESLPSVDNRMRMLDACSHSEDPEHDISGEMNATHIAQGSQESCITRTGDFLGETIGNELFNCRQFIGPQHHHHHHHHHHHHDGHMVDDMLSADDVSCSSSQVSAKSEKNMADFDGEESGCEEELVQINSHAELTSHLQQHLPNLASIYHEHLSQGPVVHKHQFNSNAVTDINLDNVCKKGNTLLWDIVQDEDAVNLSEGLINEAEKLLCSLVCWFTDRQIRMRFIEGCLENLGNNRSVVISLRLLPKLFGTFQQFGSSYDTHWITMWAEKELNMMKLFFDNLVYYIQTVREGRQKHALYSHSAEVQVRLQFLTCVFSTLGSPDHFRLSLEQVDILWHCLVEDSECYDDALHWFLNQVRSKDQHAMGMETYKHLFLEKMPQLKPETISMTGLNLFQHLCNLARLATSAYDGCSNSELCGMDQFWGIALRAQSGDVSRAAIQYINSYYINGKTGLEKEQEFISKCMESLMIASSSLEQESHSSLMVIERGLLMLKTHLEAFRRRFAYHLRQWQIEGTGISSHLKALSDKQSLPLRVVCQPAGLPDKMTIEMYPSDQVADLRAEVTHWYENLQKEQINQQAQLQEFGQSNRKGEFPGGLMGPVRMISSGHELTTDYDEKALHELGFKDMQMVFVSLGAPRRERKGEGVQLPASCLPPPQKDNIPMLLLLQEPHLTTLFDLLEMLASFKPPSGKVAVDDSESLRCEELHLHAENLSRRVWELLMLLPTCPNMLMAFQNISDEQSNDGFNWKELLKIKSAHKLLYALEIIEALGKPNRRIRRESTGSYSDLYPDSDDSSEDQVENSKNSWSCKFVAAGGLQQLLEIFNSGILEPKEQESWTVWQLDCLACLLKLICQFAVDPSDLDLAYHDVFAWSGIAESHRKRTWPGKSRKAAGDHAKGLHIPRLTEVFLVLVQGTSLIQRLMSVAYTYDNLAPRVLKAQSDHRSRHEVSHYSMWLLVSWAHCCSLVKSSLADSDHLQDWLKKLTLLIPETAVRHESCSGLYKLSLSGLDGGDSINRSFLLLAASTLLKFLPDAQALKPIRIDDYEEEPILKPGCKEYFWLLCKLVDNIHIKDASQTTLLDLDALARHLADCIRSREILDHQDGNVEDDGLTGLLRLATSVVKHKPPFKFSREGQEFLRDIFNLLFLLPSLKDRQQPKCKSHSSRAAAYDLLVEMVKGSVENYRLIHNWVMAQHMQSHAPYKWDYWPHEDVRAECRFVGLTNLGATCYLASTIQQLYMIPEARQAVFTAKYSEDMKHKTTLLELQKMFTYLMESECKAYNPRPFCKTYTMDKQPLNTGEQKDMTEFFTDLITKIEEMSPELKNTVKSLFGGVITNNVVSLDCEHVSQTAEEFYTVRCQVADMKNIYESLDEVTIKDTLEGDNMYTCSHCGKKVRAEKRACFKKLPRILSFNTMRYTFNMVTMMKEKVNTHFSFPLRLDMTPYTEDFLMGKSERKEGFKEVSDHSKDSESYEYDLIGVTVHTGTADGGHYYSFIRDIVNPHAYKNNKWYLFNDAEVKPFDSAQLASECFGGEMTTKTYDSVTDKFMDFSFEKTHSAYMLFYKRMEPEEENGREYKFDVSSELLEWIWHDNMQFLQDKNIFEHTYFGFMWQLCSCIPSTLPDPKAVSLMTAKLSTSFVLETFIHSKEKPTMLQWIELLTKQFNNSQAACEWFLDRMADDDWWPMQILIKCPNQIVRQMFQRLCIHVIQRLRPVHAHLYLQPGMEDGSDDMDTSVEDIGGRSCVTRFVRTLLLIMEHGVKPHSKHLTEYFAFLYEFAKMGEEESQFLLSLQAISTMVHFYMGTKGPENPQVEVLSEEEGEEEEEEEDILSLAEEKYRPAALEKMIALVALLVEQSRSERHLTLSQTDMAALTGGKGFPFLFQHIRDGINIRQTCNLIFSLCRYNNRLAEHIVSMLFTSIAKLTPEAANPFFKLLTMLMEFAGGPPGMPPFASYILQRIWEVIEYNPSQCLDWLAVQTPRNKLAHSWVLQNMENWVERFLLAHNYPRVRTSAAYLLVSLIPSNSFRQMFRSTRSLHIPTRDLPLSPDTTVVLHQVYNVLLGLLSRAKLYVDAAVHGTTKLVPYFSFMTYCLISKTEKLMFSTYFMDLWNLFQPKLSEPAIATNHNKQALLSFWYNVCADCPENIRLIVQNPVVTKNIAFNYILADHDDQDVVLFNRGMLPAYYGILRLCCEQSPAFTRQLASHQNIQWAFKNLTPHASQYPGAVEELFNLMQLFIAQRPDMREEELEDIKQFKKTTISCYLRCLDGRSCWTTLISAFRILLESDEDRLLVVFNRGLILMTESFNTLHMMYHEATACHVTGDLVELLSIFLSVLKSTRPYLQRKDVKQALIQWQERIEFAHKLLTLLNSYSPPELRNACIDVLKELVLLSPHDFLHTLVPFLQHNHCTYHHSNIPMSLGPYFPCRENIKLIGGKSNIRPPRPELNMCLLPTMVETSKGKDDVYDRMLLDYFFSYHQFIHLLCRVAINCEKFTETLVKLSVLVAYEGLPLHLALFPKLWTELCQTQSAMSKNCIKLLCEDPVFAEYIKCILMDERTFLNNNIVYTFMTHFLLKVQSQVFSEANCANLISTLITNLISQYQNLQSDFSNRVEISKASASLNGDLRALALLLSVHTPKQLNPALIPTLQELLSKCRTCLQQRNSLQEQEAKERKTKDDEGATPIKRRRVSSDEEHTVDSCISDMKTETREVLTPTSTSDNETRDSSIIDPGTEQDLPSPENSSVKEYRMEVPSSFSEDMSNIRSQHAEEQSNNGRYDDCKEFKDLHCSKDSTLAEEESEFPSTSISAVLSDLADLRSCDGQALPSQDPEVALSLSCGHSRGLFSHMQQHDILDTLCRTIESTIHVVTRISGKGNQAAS
In short: (§1)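 Fragment (200 µM) or vehicle was incubated for 3 h with triplicate HEK293T lysate samples of 495 µg, which were then treated with Biotin-Ahx-Ub-VS at 0.5 µM final for 1 h. Labelled DUBs were enriched on NeutrAvidin, digested with LysC and trypsin, and analysed by diaPASEF LC-MS/MS. Values are average log2 fragment/vehicle ratios from an unpaired t-test on global-median-normalised Spectronaut label-free quantities, using proteins with ≥2 unique peptides.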

USP36 = target: T1, USP36 (UniProt Q9P275)
T1 sequence (whole entry): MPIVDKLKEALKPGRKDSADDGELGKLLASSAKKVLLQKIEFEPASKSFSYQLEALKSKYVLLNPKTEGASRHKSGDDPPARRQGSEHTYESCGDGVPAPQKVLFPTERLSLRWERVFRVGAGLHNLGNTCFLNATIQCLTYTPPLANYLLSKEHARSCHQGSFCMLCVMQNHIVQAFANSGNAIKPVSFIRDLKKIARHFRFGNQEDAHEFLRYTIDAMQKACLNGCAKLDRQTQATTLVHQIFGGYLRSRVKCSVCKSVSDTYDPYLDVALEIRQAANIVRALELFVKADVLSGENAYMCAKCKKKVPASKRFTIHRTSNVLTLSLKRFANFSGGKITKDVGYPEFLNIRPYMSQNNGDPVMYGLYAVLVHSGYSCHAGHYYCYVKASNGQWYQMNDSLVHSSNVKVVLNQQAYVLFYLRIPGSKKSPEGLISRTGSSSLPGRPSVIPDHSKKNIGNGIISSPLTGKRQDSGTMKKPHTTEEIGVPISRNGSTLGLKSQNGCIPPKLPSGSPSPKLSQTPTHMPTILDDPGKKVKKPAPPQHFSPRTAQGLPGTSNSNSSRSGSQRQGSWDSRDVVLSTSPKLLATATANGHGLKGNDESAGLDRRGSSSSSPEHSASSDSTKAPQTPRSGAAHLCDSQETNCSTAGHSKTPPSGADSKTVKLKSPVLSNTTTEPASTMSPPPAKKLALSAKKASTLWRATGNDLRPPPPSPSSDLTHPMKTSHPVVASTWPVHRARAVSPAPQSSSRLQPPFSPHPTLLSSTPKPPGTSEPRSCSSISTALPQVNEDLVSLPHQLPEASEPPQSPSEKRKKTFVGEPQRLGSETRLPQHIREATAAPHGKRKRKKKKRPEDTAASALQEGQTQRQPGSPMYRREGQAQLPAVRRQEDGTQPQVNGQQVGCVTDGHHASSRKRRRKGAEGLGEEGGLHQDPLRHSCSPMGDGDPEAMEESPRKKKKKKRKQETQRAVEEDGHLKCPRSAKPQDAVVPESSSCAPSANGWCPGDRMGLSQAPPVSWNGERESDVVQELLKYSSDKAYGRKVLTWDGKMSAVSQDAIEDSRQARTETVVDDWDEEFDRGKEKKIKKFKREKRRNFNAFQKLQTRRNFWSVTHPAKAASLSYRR
In short: as §1

USP38 = target: T2, USP38 (UniProt Q8NB14)
T2 sequence (whole entry): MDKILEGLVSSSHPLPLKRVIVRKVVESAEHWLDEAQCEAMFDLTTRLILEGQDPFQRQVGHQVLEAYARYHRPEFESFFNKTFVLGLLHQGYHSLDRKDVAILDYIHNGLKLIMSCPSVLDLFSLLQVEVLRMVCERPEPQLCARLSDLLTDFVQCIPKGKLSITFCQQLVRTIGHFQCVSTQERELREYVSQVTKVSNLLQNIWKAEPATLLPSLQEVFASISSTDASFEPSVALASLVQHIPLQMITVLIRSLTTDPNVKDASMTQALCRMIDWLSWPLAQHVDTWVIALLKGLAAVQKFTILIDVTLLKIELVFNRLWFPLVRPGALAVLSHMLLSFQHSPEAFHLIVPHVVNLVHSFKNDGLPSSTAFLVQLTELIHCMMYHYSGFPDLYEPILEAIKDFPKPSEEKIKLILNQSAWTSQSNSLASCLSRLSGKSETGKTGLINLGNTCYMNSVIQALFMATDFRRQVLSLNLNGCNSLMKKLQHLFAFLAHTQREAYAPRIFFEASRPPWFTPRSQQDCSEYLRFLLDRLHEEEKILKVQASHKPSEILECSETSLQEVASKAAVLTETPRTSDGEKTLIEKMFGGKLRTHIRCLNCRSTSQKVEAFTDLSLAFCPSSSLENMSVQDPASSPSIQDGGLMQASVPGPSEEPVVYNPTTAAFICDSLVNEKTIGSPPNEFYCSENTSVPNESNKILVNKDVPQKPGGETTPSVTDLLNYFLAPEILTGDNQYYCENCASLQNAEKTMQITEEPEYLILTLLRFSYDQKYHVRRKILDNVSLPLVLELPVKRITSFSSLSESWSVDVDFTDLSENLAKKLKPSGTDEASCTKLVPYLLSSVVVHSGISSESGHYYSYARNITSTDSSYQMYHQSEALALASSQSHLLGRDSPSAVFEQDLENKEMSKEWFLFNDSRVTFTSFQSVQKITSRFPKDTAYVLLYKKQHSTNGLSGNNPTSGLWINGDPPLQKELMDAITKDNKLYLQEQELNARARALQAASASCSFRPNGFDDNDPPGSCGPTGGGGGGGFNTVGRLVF
In short: as §1

USP39 = target: T3, USP39 (UniProt Q53GS9)
T3 sequence (whole entry): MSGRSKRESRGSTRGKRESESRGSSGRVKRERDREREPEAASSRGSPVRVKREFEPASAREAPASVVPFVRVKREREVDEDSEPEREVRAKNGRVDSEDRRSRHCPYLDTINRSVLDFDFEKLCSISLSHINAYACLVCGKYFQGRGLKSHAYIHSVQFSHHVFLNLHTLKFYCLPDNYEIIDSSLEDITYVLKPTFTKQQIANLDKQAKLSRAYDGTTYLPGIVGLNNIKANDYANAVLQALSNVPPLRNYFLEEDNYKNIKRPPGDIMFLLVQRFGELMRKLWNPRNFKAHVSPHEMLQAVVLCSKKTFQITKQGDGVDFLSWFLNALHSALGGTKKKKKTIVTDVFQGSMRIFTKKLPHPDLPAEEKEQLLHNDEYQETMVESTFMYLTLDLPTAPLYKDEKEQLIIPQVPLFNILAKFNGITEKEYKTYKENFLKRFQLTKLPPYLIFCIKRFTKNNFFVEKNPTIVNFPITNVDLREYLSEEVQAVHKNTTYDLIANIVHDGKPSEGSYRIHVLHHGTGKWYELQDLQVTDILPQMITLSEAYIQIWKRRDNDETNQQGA
In short: as §1

USP4 = target: T4, USP4 (UniProt Q13107)
T4 sequence (whole entry): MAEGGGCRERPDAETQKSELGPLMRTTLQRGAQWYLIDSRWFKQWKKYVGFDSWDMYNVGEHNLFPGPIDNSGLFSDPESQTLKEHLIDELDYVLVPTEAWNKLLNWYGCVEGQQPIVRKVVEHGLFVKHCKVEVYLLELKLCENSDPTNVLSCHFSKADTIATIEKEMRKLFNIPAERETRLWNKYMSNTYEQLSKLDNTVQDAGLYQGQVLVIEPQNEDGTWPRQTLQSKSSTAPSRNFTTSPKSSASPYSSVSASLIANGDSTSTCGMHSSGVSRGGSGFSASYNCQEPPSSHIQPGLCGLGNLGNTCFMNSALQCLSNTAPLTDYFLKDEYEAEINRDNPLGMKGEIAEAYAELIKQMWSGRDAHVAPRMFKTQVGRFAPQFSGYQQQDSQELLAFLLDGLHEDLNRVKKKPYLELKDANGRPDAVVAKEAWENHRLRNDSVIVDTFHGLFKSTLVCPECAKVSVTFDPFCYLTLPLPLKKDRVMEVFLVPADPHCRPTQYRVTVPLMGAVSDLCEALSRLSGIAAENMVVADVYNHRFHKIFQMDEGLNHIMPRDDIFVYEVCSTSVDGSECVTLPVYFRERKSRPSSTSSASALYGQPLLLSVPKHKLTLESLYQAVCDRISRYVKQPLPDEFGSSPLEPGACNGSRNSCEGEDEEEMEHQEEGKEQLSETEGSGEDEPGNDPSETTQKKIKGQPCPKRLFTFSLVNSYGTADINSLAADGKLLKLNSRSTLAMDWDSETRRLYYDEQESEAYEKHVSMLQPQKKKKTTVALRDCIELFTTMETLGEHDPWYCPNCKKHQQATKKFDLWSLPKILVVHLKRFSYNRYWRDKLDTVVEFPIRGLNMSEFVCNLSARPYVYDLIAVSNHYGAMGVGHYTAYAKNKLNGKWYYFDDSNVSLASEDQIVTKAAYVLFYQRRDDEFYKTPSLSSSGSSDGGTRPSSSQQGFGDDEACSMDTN
In short: as §1

Measured: log2 ratio of Biotin-Ahx-Ub-VS probe labelling

Cl.O=C(CCl)NCc1cc2c(nc1O)CCCC2
inactive: USP34 -0.103 | USP36 -0.408 | USP38 -0.0702 | USP39 -0.212 | USP4 -0.0856
